The list is not random: actives were taken first. Their share in the collection is about 19%.
TGFb SMAD3 inh – TGF-b pathway inhibition; 1.2% of 410,000 active; Potency, µM (top dose mostly 46.1 µM), for inactives: at the highest dose activity, negative = inhibition, usual class: inhibitors; HepG2 CAGA-GFP TGF-b/SMAD3 reporter, GFP fluorescence, 18 h; TGF-beta stimulated, 500 pg/mL final; also: potency is read from the fitted curve at half-maximal effect; % is scaled to controls: 0 for no effect and ±100 for the full control effect; nearly all actives have a fitted effect of over 65% in size
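TGF-beta reporter screen: HEPG2 CAGA-GFP, 1% FBS, 500 pg/mL TGF-beta final, 18 h; per-cell GFP summed per well; curves fitted and categorized by class.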
HepG2 tox – HepG2 cytotoxicity, counter-screen for TGF-b inhibitors; HepG2 CAGA-GFP viability, ATP luminescence, 18 h; Potency, µM (titrated, usually from 46.1 µM), for the others: top-dose activity change, negative = cytotoxicity, actives largely listed as cytotoxic; 0.76% of 410,000 active; AID 588856; also: potency is read from the fitted curve at half-maximal effect
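HepG2 CAGA-GFP cells (1000/well, DMEM with 1% FBS) received compound, then TGF-beta at 500 pg/mL final, and were incubated 18 hours at 37 degrees C. Viability was read by CellTiter-Glo luminescence. Media-only wells were set as complete cell-killing and DMSO as no toxicity.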
TDP1 cell noCPT – qHTS for Inhibitors of human tyrosyl-DNA phosphodiesterase 1 (TDP1): qHTS in cells in absence of CPT; Potency, µM (doses to about 46.2 µM), inactives show top-dose activity change, negative = growth inhibition, most hits filed as inhibitors; DT40 Tdp1-/- hTDP1 cells, no CPT, ATP luminescence, 48 h; AID 686978, 2013; 15% of 420,000 active; also: potency is read from the fitted curve at half-maximal effect; % is scaled to controls: 0 for no effect and ±100 for the full control effect; nearly all actives have a fitted effect of over 55% in size
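Growth kinetics read by CellTiter-Glo luminescence after ≥48 hr at 37 °C. Cells: DT40 Tdp1-/- stably carrying human TDP1, 400 per well, compound exposure in the absence of CPT (DMSO vehicle).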
TDP1 block – blocks human tyrosyl-DNA phosphodiesterase 1; Potency, µM (top dose mostly 130 µM), without a hit: at the highest dose activity change, negative = inhibition, hits mostly inhibitors; 0.28% of 350,000 active; AID 485290; recombinant TDP1, AlphaScreen DNA substrate cleavage; also: potency is read from the fitted curve at half-maximal effect; % is scaled to controls: 0 for no effect and ±100 for the full control effect; nearly all actives have a fitted effect of over 40% in size
Target sequence (Q9NUW8 whole entry, looked up): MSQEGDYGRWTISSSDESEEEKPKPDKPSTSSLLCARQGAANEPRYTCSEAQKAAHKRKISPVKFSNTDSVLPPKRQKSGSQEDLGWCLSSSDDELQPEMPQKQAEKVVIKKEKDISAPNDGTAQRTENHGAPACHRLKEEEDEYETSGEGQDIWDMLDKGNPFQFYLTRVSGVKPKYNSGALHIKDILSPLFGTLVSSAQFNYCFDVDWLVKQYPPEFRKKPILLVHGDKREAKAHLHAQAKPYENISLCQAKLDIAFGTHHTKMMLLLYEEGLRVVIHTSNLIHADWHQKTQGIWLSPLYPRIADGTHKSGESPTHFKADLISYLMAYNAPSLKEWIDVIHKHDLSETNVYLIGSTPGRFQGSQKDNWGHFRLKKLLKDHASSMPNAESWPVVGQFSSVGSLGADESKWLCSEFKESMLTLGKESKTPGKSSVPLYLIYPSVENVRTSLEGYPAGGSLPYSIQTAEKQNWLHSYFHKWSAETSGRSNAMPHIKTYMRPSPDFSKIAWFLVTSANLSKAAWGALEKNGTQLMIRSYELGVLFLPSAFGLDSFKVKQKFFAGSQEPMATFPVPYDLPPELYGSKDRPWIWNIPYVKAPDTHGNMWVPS
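Steps: enzyme plus compound, 15 min RT; add biotin/phosphotyrosine-FITC oligonucleotide (15 nM final), react 5 min; add donor/acceptor beads (10 ug/ml final), 10 min; read AlphaScreen. Tdp1 at 1 nM final.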
IL1B secr inh – inflammasome signaling inhibition, IL-1 beta readout; activity change, % at 57.5 µM; THP-1 LPS/ATP IL-1B secretion, AlphaLISA, 16 h; stronger effect = lower value; 4.7% of 360,000 active; in the data active = activity change below about -50%; inconclusive = mostly about -30% to -49%; also: % is scaled to controls: 0 for no effect and ±100 for the full control effect
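THP-1 cells pretreated 1 hr with compounds (up to 57.5 uM final), then stimulated with LPS (250 ng/mL final) plus ATP (1.25 mM final); secreted IL-1B measured by AlphaLISA after 16 hr, decreased signal indicating inhibition.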
DT40 TDP1 CPT – growth inhibition of DT40 Tdp1-/-;hTDP1 cells with camptothecin (screen for TDP1 inhibitors) | chicken DT40 Tdp1-/-;hTDP1 cells + 20 nM CPT, ATP luminescence, 48 h | Potency, µM (highest dose often 46.2 µM), inactives show at the top dose activity change, negative = growth inhibition, most hits filed as inhibitors | 12% of 420,000 active | AID 686979; also: potency is read from the fitted curve at half-maximal effect; % is scaled to controls: 0 for no effect and ±100 for the full control effect; nearly all actives have a fitted effect of over 55% in size
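Cell growth measured by CellTiter-Glo luminescence after a minimum 48 h, 37 C compound exposure with 20 nM CPT in Tdp1-knockout DT40 cells stably expressing hTDP1, seeded 400/well; qHTS titration format.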
* marks the source's active call; other numbers are inactive results; ? = inconclusive; · = no result given; [ ] = dose if it differs, or a comment. Unless noted, calls follow the shape of the dose curve; as a rule, active = well fitted curve in the direction sought with a large enough effect; inconclusive = small, poorly fitted or top-dose-only effect, or another doubt; inactive = no such curve, though single readings can be large; an effect the other way counts as inactive or inconclusive.

SMILES	TGFb SMAD3 inh	HepG2 tox	TDP1 cell noCPT	TDP1 block	IL1B secr inh	DT40 TDP1 CPT
O=C(Cn1cc(S(=O)(=O)Cc2cccc(Cl)c2)c2ccccc21)Nc1ccccc1Cl	-12%	-14%	1%	-4%	·	-3%
O=S(=O)(NCCc1ccccc1)c1ccccc1Br	0%	-3%	·	4%	·	·
CC1CN(c2cc3c(cc2F)c(=O)c(C(=O)O)cn3-c2ccc(F)cc2F)CCN1 (stereo not drawn)	·	·	-1%	·	·	3%
Cc1ccccc1NC(=S)N(Cc1ccccc1)Cc1cccnc1	1%	-5%	-7%	6%	-60*	0%
Cn1c2c(c3cnc4cc(Cl)ccc4c31)CN(Cc1ccc(Cl)cc1)CC2	-1%	0%	7.1µM*	3%	·	7.9µM*
COCCN1CSC(=S)N(Cc2ccco2)C1	-2%	-18%	4.6µM*	0%	-2	21µM*
O=C(/C=C/c1cccc([N+](=O)[O-])c1)Nc1ccccc1N1CCOCC1	2%	-17%	?	7%	-12	?
O=C(O)c1cccc2c1-c1ccc(Cl)cc1C2	0%	-22%	-8%	·	-9	-9%
CN(CC(=O)Nc1ccc(Cl)c(Cl)c1)C(=O)C1CCCC1	-18%	-5%	-29%	0%	-25	-11%
CCC(=O)N1CCc2cc(S(=O)(=O)CCC(=O)NCc3ccc(C)cc3)ccc21	-11%	-72%	?	1%	27	?
CC(=O)N1CCN(C(=O)CCN(c2ccccc2)S(=O)(=O)c2ccc(C)cc2)CC1	5%	3%	-23%	0%	4	4%
CC(C)C[C@H]1CN(CCCC[C@@H]2CNC(=O)C(=O)N2CCc2ccccc2)C(=O)C(=O)N1CCc1ccc(O)cc1	·	·	-7%	·	-23	0%
COc1ccccc1CCC(=O)Nc1ccc2c(c1)c(=O)n(C)n2Cc1ccc(F)cc1	-9%	5%	5.2µM*	·	35	4.6µM*
O=C(C1=C[C@@H](c2ccc(C(F)(F)F)cc2)C[C@@H](OCCCCO)O1)N1CCN(Cc2ccc3c(c2)OCO3)CC1	-40%	-18%	?	4%	?	18µM*
Cc1ccc(C)c(S(=O)(=O)N2CCN(C(=O)CCCc3c[nH]c4ccccc34)CC2)c1	-18%	8%	23µM*	·	?	?
CCN(CC)c1ccc(S(=O)(=O)N2CCOCC2)cc1NC(=O)CN1CCc2ccccc2C1	?	11%	7.3µM*	0%	-110*	4.6µM*
Cc1cn([C@H]2C[C@H](N=[N+]=[N-])[C@@H](CO)O2)c(=O)[nH]c1=O	-21%	-15%	7.5µM*	3%	83	21µM*
Cc1cc(C)cc(C(=O)Nc2c(C(=O)Nc3ccccc3F)oc3ccccc23)c1	1%	-16%	-36%	4%	·	?
CCOc1ncnc2c1sc1nc(C)cc(C)c12	-3%	3%	-24%	·	-18	11%
COc1ccc(-c2ccoc2)cc1[C@H]1[C@H]2C=CC[C@@H](C)[C@@H]2C(=O)N1Cc1ccccc1	?	-68%	?	1%	-66*	?
COc1ccc(-c2sc3cc(OC)c(OC)cc3c2C#CCCO)cc1	?	-42%	?	0%	?	?
Cc1ccc(S(=O)(=O)N2CCN(Cc3cc(Br)ccc3O)CC2)cc1	10µM*	1%	?	0%[12.3 µM]	·	18µM*
O=C(CCCCCCC(=O)Nc1ccccc1)NO	56%	·	0.6µM*	·	·	0.42µM*
C=Cc1c(C)c2cc3nc(cc4[nH]c(cc5nc(cc1[nH]2)C(C)=C5CCC(=O)OC)c(CCC(=O)O)c4C)[C@@]1(C)C3=CC=C(C(=O)OC)[C@H]1C(=O)OC	·	·	1%	·	·	-2%
CC/C=C\C/C=C\C/C=C\C/C=C\C/C=C\C/C=C\CCC(=O)NCCO	·	·	·	6%	·	·
SMILES	TGFb SMAD3 inh	HepG2 tox	TDP1 cell noCPT	TDP1 block	IL1B secr inh	DT40 TDP1 CPT
S=C(NCc1ccc(Cl)cc1)Nc1ccccc1	-8%	-19%	21µM*	0%	-23	?
Cc1ccc(CN2C3=NCCCN3c3ccccc32)cc1	?	-33%	?	1%	-4	15µM*
CCC(CC)C(=O)Nc1nc(-c2ccc3c(c2)CCN3C(=O)C2CC2)c(C)s1	-12%	-20%	23µM*	6%	49	?
COc1ccc(C2=NN(C(=O)CSc3nc(=O)n4cccc(C)c4n3)C(c3ccc(C)cc3)C2)cc1 (stereo not drawn)	-2%	1%	?	·	-5	?
CCN(CC)S(=O)(=O)c1ccc(C(=O)/C=C/c2ccc(-c3ccc([N+](=O)[O-])cc3)o2)cc1	-28%	-28%	6.5µM*	·	0	?
c1ccc(COc2ccc(CNCc3cccs3)cc2)cc1	-10%	-57%	13µM*	-2%	-8	?
O=[N+]([O-])c1ccc(CN2CCSCC2)cc1	61%	-88%	-16%	-2%	-15	7%

From PubChem BioAssay
